An excerpt weighted towards active compounds, which were near 4.7% of everything screened.
CCHF vOTU inh – blocks the CCHF virus ovarian tumor domain protease. inhibition, % at 11.5 µM. 370,000 tested, 0.55% active. CCHFV vOTU protease, Pep-AMC fluorescence
DUSP3 inh – DUSP3 (human) phosphatase inhibition; P51452; recombinant VHR phosphatase, pNPP absorbance; inhibition, % at 13.3 µM; 290,000 tested, 0.52% active; AID 1654; in the data active means inhibition above about 50%
Target sequence (P51452 whole entry, looked up): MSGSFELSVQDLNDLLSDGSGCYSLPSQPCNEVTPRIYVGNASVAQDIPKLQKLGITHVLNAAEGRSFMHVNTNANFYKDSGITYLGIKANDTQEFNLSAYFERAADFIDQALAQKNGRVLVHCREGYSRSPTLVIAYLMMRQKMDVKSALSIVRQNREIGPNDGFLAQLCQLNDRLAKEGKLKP
FBA Mtb inh – inhibitors of M. tuberculosis fructose-bisphosphate aldolase. P9WQA3. purified M. tuberculosis FBA, fluorescence read-out. inhibition, % at 1 µM. 360,000 tested, 2.3% active. AID 588726; in the data active means inhibition above about 27%
3CLpro inhibitor – SARS-CoV 3CLpro protease inhibition. P0C6X7. recombinant SARS-CoV 3CLpro, quenched FRET peptide cleavage. inhibition, % at 6 µM. 290,000 tested, 0.14% active; in the data active means inhibition above about 12%
RecA intein inh – inhibitors of M. tuberculosis RecA intein splicing; 290,000 tested, 0.75% active; inhibition, % (concentration not given with the values); AID 2221; cell-free RecA intein splicing, fluorescence; in the data active means inhibition above about 30%
GDH-TPI counter – inhibits GDH-TPI coupling enzymes, artifact for Mtb FBA screen. GDH-TPI coupled enzyme counterscreen, NADH absorbance. inhibition, % at 4.8 µM. 360,000 tested, 1.2% active. AID 588335
Of the large screens only hits and unclear results are named; the others gave an inactive call. Unless noted, no stated cut-off is given here; in the data, active means inhibition above about 30%; inactive means the rest.

O=C(NC1CCCC1)[C@@H]1CCCN1C(=O)[C@@H](NS(=O)(=O)c1ccc(F)cc1F)c1ccccc1	none (no result: DUSP3 inh, FBA Mtb inh, 3CLpro inhibitor, RecA intein inh, GDH-TPI counter)
CCOCCCNC(=S)N(CCN(CC)CC)Cc1cc2cc3c(cc2[nH]c1=O)OCCO3	none
Cc1cc(N(CCCl)CCCl)ccc1/C=N/NC(=O)c1ccco1	GDH-TPI counter 49
O=C(CNC(=O)OCc1ccccc1)NC1CCCCCC1	DUSP3 inh 53
CN(C)c1ccc(C(=O)C(=O)c2ccccc2)cc1	none
Cc1csc(NC(=O)CSCC(=O)O)c1-c1nc2ccccc2s1	GDH-TPI counter 34.6
COC(=O)c1[nH]c2c(c1C(=O)OC)CCc1ccccc1-2	FBA Mtb inh 121
COc1ccc(-c2c(C)n([O-])c3c([n+]2=O)CCCC3)cc1	DUSP3 inh 52
Cc1ccccc1-c1ccc(C=Nc2c(C)n(C)n(-c3ccccc3)c2=O)o1	GDH-TPI counter 33
CCC1=Nc2cc(C(=O)NCCCN3CCOCC3)ccc2Sc2ccccc21	none
c1coc(-c2nc3c4ccccc4ccn3c2Cc2ccsc2)c1	none (no result: DUSP3 inh, FBA Mtb inh, 3CLpro inhibitor, RecA intein inh, GDH-TPI counter)
CCc1ccc(Nc2ncc3c(n2)CC(c2ccc(OC)cc2)CC3=O)cc1 (stereo unspecified)	none
N#Cc1nc(-c2ccc(OCc3ccc(Cl)cc3)cc2)oc1N1CCOCC1	none
Cc1ccc(OCC(=O)N/N=C\c2ccc(O)c([N+](=O)[O-])c2)c([N+](=O)[O-])c1	none
CC1(C)OC(c2ccccc2)=C/C(=C/C=Nc2ccccc2)O1	none
CC(=O)NCC(=O)NC1CC(C)(C)Cc2c1cnn2-c1ccccc1 (stereo unspecified)	none
CC1(C)OC(c2ccccc2)=C/C(=C\C=N\NC(=O)c2ccncc2)O1	GDH-TPI counter 33
CCC(Oc1ccccc1)C(=O)NC1C(=O)N2C1SC(C)(C)C2C(=O)O (stereo unspecified)	none
Cc1ccc(C(=O)N=c2sccn2C)o1	GDH-TPI counter 33
C[C@@H]1COc2cccc(N3CCCC3)c2S(=O)(=O)N1	none (no result: DUSP3 inh, FBA Mtb inh, 3CLpro inhibitor, RecA intein inh, GDH-TPI counter)
CN1c2ccccc2C(O)=C(C(=O)Nc2ccccc2)S1(=O)=O	none
Cc1ccc(Cn2cc(CN3[C@H](CC(C)C)COc4cc(Br)ccc4S3(=O)=O)nn2)cc1	none (no result: DUSP3 inh, FBA Mtb inh, 3CLpro inhibitor, RecA intein inh, GDH-TPI counter)
COC(=O)c1sc(=S)n(Cc2ccccc2)c1C	GDH-TPI counter 46
O=C(NCCS(=O)(=O)NCc1ccccn1)c1ccccc1	none (no result: DUSP3 inh, 3CLpro inhibitor)
Nc1nonc1-n1nnc(C(=O)N/N=C/c2ccc(O)cc2)c1COc1ccc(F)cc1	GDH-TPI counter 32
CC(Cl)C(=O)NC(=O)NC12CC3CC(CC(C3)C1)C2 (stereo unspecified)	none
O=C(/C=C/c1ccccc1)c1ccc2c(c1)OCO2	GDH-TPI counter 40.1
COC(C(=O)N/N=C(\C)c1ccc(C)cc1)c1ccccc1 (stereo unspecified)	DUSP3 inh 51.5
N#Cc1nc(-c2cccs2)oc1NCCc1ccccc1	FBA Mtb inh active
CC(=O)Nc1cccc(-c2cc(C)c3cc4c(cc3n2)OCO4)c1	GDH-TPI counter 32
O=C(O)CSCC(=O)Nc1ccc(-c2nc3ccccc3s2)cc1	FBA Mtb inh 115.9
CCCCc1c(C)c(C#N)c2nc3ccccc3n2c1NCCN(C)C	none
CC(=O)Oc1ccc2ccc3ccc(C(C)=O)cc3c2c1	none (no result: DUSP3 inh, 3CLpro inhibitor, RecA intein inh)
Cc1ccsc1/C=N/NC(=O)c1ccccn1	GDH-TPI counter 39
CC(NCCN(C)C)C1CCC2C3CCc4cc(O)ccc4C3CCC12C (stereo unspecified)	none (no result: DUSP3 inh, 3CLpro inhibitor, RecA intein inh)
Cn1c(=O)c2cc(NC(=S)NC3CC3)ccc2n1Cc1ccc(F)cc1	none (no result: DUSP3 inh, 3CLpro inhibitor, RecA intein inh)
CCCCNC(=O)C[C@@H]1C[C@@]2(C(=O)OCC)CCCC=C2N(Cc2ccco2)C1=O	none (no result: DUSP3 inh, FBA Mtb inh, 3CLpro inhibitor, RecA intein inh, GDH-TPI counter)
CCCOc1ccc(-c2nc(C#N)c(N3CCc4ccccc4C3)o2)cc1	none
Cc1noc(C)c1COc1ccccc1C(=O)N(C)CC(=O)Nc1ccc(F)c(F)c1F	none (no result: DUSP3 inh, 3CLpro inhibitor, RecA intein inh)
C/C(=N\NC(=O)c1cc(O)ccc1O)c1cccc(NC(=O)c2ccc(Cl)cc2)c1	none
CCN1/C(=C/C(=O)c2ccco2)Sc2ccccc21	none

Source: PubChem BioAssay (several laboratories)
